The subject of test [1] is TRPC4 beta (transient receptor potential cation channel C4), mouse. Kind of test: activators of mouse TRPC4 channel, confirmation, cell-based, Fluo4 calcium, HEK293 TRPC4beta/mu-opioid, duplicates, 10 µM (AID 2426;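 active = fluorescence ratio normalized to control raised more than 50% in primary screen plus both repeat runs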;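 as to activation: percent rise of integrated ratio over buffer wells lacking compound which define 0%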). As to conditions: Fluo4 calcium fluorescence, at 10 µM; hits give high values.
Test [2] concerns transient receptor potential cation channel C4 beta (TRPC4), mouse. Kind of test: activators of mouse TRPC4 channel, confirmation, cell-based, second round, Fluo4, HEK293 TRPC4beta/mu-opioid, 1 µM (AID 2461;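 active = primary screen active and over 50% activation in each of two duplicate runs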;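 as to activation: 0% = wells without test compound as baseline of integrated fluorescence ratio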). As to conditions: Fluo4 calcium fluorescence, at 1 µM; hits give high values.
The subject of test [3] is TRPC4 (transient receptor potential cation channel C4 beta), mouse. Nature of the test: positive allosteric modulators of mouse TRPC4, confirmation, cell-based, second round, Fluo-4, HEK293 TRPC4beta/mu-opioid, 1 µM (AID 2554;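 active = primary screen hit whose fluorescence ratio, in both repeats, exceeds the weak agonist control mean by 3 SD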). The following applies: DAMGO EC20, Fluo-4 calcium flux, at 1 µM; hits give high values.
Test [4] has as its system TRPC4 beta (transient receptor potential cation channel C4), mouse. Nature of the test: positive allosteric modulators of mouse TRPC4, confirmation, cell-based, Fluo-4, HEK293 TRPC4beta/mu-opioid (AID 2555). The following applies: DAMGO EC20, Fluo-4 calcium flux, at 10 µM; hits give high values.
In test [5] the target is Short transient receptor potential channel 4 (Mus musculus) (UniProt Q9QUQ5). Nature of the test: inhibitors of mouse TRPC4 channel, confirmation, cell-based, Fluo4, HEK293 TRPC4beta/mu-opioid (AID 2636;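 active = calcium signal cut by more than 3 SD below the full-agonist control yet still positive, in both repeats and the earlier primary screen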). As to conditions: DAMGO, Fluo4 calcium flux, at 10 µM; hits give high values.
Sequence of Short transient receptor potential channel 4 (Mus musculus) (Q9QUQ5 whole entry, looked up): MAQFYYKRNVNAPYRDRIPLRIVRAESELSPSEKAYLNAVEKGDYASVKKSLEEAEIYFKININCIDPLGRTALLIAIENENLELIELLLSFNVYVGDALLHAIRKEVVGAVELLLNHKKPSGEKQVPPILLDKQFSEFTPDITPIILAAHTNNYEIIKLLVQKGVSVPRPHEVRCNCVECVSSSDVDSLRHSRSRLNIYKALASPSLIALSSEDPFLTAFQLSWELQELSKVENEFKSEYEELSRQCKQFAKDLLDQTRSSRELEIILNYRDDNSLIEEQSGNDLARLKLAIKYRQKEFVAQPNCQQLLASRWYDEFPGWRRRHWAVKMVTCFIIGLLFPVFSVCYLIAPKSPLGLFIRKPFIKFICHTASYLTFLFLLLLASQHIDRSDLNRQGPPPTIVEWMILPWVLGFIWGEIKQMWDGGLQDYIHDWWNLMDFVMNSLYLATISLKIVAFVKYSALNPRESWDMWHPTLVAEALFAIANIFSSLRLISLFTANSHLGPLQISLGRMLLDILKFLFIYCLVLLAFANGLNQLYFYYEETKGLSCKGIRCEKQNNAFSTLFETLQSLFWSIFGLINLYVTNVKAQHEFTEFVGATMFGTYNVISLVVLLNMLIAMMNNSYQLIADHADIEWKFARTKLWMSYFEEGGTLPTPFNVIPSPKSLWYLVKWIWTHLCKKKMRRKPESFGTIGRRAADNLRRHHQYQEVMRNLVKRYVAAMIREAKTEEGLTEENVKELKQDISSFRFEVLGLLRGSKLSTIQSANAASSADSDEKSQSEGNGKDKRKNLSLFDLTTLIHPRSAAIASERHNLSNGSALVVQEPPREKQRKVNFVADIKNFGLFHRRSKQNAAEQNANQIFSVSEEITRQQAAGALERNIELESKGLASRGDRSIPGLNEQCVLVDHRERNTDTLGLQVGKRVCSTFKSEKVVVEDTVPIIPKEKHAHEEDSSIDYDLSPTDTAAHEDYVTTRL
For test [6] the target is unchanged. Nature of the test: inhibitors of mouse TRPC4 channel, confirmation, cell-based, second round, Fluo4, HEK293 TRPC4beta/mu-opioid, 1 µM (AID 2637;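 active = calcium signal ratio cut to more than 3 SD under the fully stimulated control mean yet still positive, in both repeats and the primary screen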). The following applies: Fluo4 calcium flux, DAMGO, at 1 µM; hits give high values.
Test [7] shares this target. Nature of the test: TRPC4 positive allosteric modulators, dose response, cell-based, HEK293 TRPC4/mu-opioid, Fluo-4 calcium, EC20 DAMGO (AID 434941;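 active = earlier screen potentiator hit that boosts the TRPC4 ion channel at some dose, with a dose response; inactive = no potentiation, no dose response, or not a prior hit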;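 also: calcium entry triggered by an EC20 dose of DAMGO at the co-expressed mu-opioid receptor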).
Test [8] has the same target. Kind of test: mouse TRPC4 channel inhibitors, dose response, cell-based, HEK293 TRPC4/mu-opioid, Fluo-4 calcium (AID 434942;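 active = primary screen inhibitor hit that blocks the TRPC4 channel at some tested dose, yielding a dose curve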).
Test [9] deals with Short transient receptor potential channel 6 (Mus musculus) (UniProt Q61143). Nature of the test: inhibition of mouse TRPC6 channel, confirmation, selectivity assay for TRPC4 inhibitor project, cell-based, HEK293, membrane potential dye, duplicate (AID 434948;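 active = active in primary screen and both duplicates, each dropping signal beyond three positive-control SD with fluorescence still positive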). As to conditions: HEK293 TRPC6, membrane potential dye fluorescence, at 10 µM, stimulated with maximal-effect acetylcholine; hits give high values.
Sequence of Short transient receptor potential channel 6 (Mus musculus) (Q61143 whole entry, looked up): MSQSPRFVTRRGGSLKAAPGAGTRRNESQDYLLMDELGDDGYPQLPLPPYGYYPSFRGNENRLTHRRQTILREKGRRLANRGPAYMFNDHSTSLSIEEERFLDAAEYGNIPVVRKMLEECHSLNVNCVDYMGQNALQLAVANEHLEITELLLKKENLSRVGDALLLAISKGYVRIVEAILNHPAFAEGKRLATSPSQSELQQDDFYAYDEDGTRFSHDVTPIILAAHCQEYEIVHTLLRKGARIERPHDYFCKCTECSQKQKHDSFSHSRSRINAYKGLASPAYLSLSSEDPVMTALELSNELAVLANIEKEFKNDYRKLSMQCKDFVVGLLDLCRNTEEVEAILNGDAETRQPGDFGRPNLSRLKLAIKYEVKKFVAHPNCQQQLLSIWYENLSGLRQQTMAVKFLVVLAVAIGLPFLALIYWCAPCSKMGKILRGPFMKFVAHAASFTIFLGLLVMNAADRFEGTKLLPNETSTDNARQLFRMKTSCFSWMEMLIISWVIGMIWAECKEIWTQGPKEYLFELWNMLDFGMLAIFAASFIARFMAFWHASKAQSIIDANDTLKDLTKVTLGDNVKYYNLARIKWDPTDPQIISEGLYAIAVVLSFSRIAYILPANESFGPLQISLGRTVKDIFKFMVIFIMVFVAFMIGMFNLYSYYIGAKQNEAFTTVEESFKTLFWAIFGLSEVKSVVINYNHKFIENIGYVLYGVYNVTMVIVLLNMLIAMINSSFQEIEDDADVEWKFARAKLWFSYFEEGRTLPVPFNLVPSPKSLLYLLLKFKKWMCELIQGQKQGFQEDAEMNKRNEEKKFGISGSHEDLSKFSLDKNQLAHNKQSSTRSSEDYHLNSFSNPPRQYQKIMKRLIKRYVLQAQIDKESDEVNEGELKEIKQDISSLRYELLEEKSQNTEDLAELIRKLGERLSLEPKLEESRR

Test [10] shares this target. Kind of test: activation of mouse TRPC6 channel, confirmation, selectivity assay for TRPC4 activator project, cell-based, HEK293, membrane potential dye, duplicate (AID 434950;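 active = membrane potential signal rise above negative control mean plus 3 SD in both duplicates, also active in the earlier TRPC4 screen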;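 as to activation: 0% = buffer only wells and 100% = acetylcholine maximal-effect wells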). The following applies: HEK293 TRPC6, membrane potential fluorescence, at 10 µM; hits give high values.
Test [11] shares this target. Kind of test: TRPC6 potentiation by TRPC4 potentiator hits, confirmation, selectivity assay for TRPC4 potentiator project, HEK293 cells, membrane potential dye, duplicate (AID 434952;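 active = compound raising the membrane signal above positive-control mean plus 3 SD in both repeats, and a primary screen hit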). The following applies: HEK293 TRPC6, membrane potential dye fluorescence, at 10 µM, maximal acetylcholine added after compound; hits give high values.
The target in test [12] is Short transient receptor potential channel 4 (Mus musculus) (UniProt Q9QUQ5). Kind of test: calcium flux activators in TRPC4/5HT1a cells, counter-screen for TRPC4 activator project, cell-based, second counter screen, HEK293 TRPC4/5HT1a, Fluo-4 (AID 434977;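 active = calcium signal rise above buffer-control mean plus 5 SD in both duplicates, and also a hit in the primary screen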;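 as to activation: plate controls were assay buffer for no effect and maximal serotonin response for full effect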). As to conditions: Fluo-4 calcium flux, at 10 µM; hits give high values.
Test [13] is described as follows: calcium flux inhibitors in TRPC4/5HT1a cells, confirmation, counter-screen for TRPC4 inhibitor project, cell-based, second counter screen, HEK293 TRPC4/5HT1a, Fluo-4 (AID 434978;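 active = primary screen active whose calcium signal fell more than 3 SD beyond the full-serotonin control mean in both duplicate plates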;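 also: serotonin given first at submaximal then at maximal dose after compound preincubation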). As to conditions: Fluo-4 calcium flux, at 10 µM, serotonin added to trigger calcium flux; hits give high values.
For test [14], the system named is TRPC4 (mouse), co-expressed with 5HT1a in HEK293. Nature of the test: calcium flux potentiators in TRPC4/5HT1a cells, confirmation, counter-screen for TRPC4 potentiator project, cell-based, second counter screen, HEK293 TRPC4/5HT1a, Fluo-4 (AID 434979;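 active = signal rise over 3 SD above mean of control wells given weak agonist, in both repeats and first screen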). The following applies: Fluo-4 calcium flux, at 10 µM, serotonin added at its EC20 dose; hits give high values.
Test [15] can be described thus: calcium flux activation in mu-opioid HEK293 cells, confirmation, counter-screen for TRPC4 activator project, cell-based, HEK293 mu-opioid receptor line (AID 449723;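 active = hit in primary screen, with calcium signal over 5 SD above buffer well mean in both duplicates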;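 also: counter screen cells carry the mu-opioid receptor alone and lack TRPC4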). The following applies: Fluo-4 calcium fluorescence, at 10 µM; hits give high values.
Test [16] is described as follows: calcium flux enhancement in mu-opioid HEK293 cells, confirmation, counter-screen for TRPC4 allosteric potentiator project, cell-based, HEK293 mu-opioid receptor line (AID 449724;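 active = calcium signal rise more than 3 SD above the low-dose agonist control mean, in both duplicate plates and the primary screen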;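 also: HEK293 cells carrying mu-opioid receptor only with no TRPC4 channel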). The following applies: Fluo-4 calcium flux, at 10 µM, compound added before EC20 DAMGO stimulus; hits give high values.

The values below come from PubChem BioAssay.

For part of these data: Measured potencies and affinities stand elsewhere. Calls of active or inactive are those of the source.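 The calls were made as follows, unless noted: active = primary screen hit whose calcium fluorescence ratio, in both repeats, exceeds the weak agonist control mean by 3 SD; inactive = the rest.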

Consider `NC(=O)C1CCCN(CCc2ccccc2)C1` (stereo not given), for which the figures for the activation in test [1], in test [2] and in test [12] were 157% (active), 133% (active) and 74.3% (active), respectively. In addition, the result in test [3], in test [4], in test [5], in test [6], in test [7] and in [8] was inactive. Also, the call in [9], in test [10], in test [11], in [13], in [14] and in test [15] was inactive. For the same compound, the outcome in test [16] was inactive.

`CC1CCN(CCCNS(=O)(=O)c2cc(Br)cc3c2N(C(=O)C2CC2)CC3)CC1`: the figures for the activation in test [1], in [2] and in test [12] were 91% (active), 63% (active) and 26.3% (active), respectively. The result in test [3], in test [4], in [5], in test [6], in test [7] and in [8] was inactive. The result in test [9], in test [10], in [11], in test [13], in test [14] and in [15] was inactive. Besides, the outcome in test [16] was inactive.

For the compound `Cc1ccc(C)c(NC(=S)NCC(c2ccccc2)N(C)C)c1` (stereo not given), the activation in [1] was 260% (active); in test [2], 127% (active); in test [10] it was 49% (active); in [12] it was 93.2% (active). The outcome in test [3], in test [4], in test [5], in [6], in test [7] and in test [8] was inactive. For the same compound, the compound was classed as inactive in test [9], in test [11], in test [13], in [14], in [15] and in [16].

With `Cc1csc2c(N3CCN(C(=S)Nc4ccc(C(F)(F)F)cc4)CC3)ncnc12`, the activation in test [1] was 102% (active); in [2], 55% (active); in test [12], 48.2% (active). Further, the outcome in test [3], in test [4], in test [5], in [6], in test [7] and in test [8] was inactive. Further, the compound was called inactive in test [9], in test [10], in [11], in test [13], in test [14] and in [15]. Moreover, in [16], the outcome was inactive.

With `Cc1sc2ncnc(NCC(c3ccco3)N3CCCC3)c2c1C` (stereo not given), the activation is 143% (active) in test [1], 178% (active) in test [2] and 78.8% (active) in test [12]. For the same compound, the result in test [3], in [4], in [5], in [6], in test [7] and in [8] was inactive. Moreover, the compound was classed as inactive in test [9], in test [10], in test [11], in [13], in test [14] and in test [15]. In addition, in [16], the result was inactive.

As to `COc1ccc(CC(=O)NCC(c2ccc(OC)cc2)N(C)C)cc1` (stereo not given), the figures for the activation in [1], in [2] and in test [10] were 200% (active), 95% (active) and 46.5% (active), respectively. Further, the outcome in test [3], in [4], in [5], in test [6], in [7] and in test [8] was inactive. The call in [9], in test [11], in [12], in test [13], in test [14] and in test [15] was inactive. Also, in [16], the result was inactive.

Regarding `O=C(NCCc1cnc[nH]1)c1ccc(-c2ccccc2)cc1`, the activation in test [1] is 109% (active); in [10], 59% (active); in [12] it was 17.5% (active). Moreover, the outcome in test [2], in test [3], in [4], in test [5], in test [6] and in test [7] was inactive. The outcome in test [8], in [9], in test [11], in test [13], in test [14] and in test [15] was inactive. In test [16], the result was inactive.

Consider `CCCN(CCC)CCCNC(=O)c1cc2c(-c3ccc(OC)c(OC)c3)nn(C)c2s1`, for which the activation in test [1] is 97% (active); in test [2], 78% (active); in [12], 38.6% (active). The outcome in test [3], in test [4], in [5], in [6], in test [7] and in [8] was inactive. In addition, the call in test [9], in test [10], in test [11], in test [13], in [14] and in test [15] was inactive. For the same compound, the outcome in test [16] was inactive.

For `CCCN(CCC)CCCNC(=O)c1ccc2c(Cl)c3c(nc2c1)CCC3`, the activation is 90% (active) in test [1], 89% (active) in [2], 27% (active) in test [10] and 105% (active) in test [12]. Moreover, the outcome in test [3], in test [4], in test [5], in test [6], in test [7] and in test [8] was inactive. For the same compound, the call in test [9], in test [11], in test [13], in test [14], in [15] and in [16] was inactive.

Turning to `CC(C)C1CC(CCNCc2ccc(N(C)C)cc2)(c2ccccc2)CCO1` (stereo not given), the activation was 185% (active) in test [1], 29% (active) in test [10] and 31.2% (active) in test [12]. Also, the outcome in test [2], in test [3], in test [4], in test [5], in [6] and in [7] was inactive. Also, the outcome in test [8], in test [9], in [11], in test [13], in [14] and in [15] was inactive. Also, in test [16], the result was inactive.

For `CNC[C@H](Cc1ccccc1)NC[C@@H](Cc1cccc2ccccc12)NCCc1ccc(C)cc1`, the activation in [1] was 228% (active); in [12], 68.3% (active); in test [15] it was 37.9% (active). The outcome in test [2], in test [3], in test [4], in [5], in test [6] and in test [7] was inactive. The result in [8], in test [9], in test [10], in test [11], in [13] and in test [14] was inactive. Moreover, in test [16], the result was inactive.

As to `S=C(NCCc1ccccn1)NC1CCCCC1`, the activation in [1] is 97% (active); in [10], 24.5% (active); in [12] it was 28.1% (active). Also, the outcome in [2], in test [3], in [4], in test [5], in [6] and in [7] was inactive. The outcome in [8], in [9], in test [11], in test [13], in test [14] and in test [15] was inactive. Besides, the outcome in [16] was inactive.

For the compound `CCCn1ncc(CN2CCC(n3nccc3NC(=O)CCc3ccccc3)CC2)c1C`, the activation in test [1] was 132% (active); in test [2], 115% (active); in test [10], 36.5% (active). The outcome in test [3], in test [4], in test [5], in [6], in test [7] and in [8] was inactive. Further, the result in test [9], in test [11], in test [12], in test [13], in [14] and in [15] was inactive. Further, the result in test [16] was inactive.

For `CCOC(=O)C1(CCOc2ccccc2)CCN(Cc2cc(OC)ccc2OC)CC1`, the activation in [1] is 68% (active); in test [10], 118% (active). The result in test [2], in test [3], in [4], in test [5], in [6] and in [7] was inactive. The result in test [8], in test [9], in test [11], in [12], in test [13] and in test [14] was inactive. Besides, the result in test [15] and in test [16] was inactive.

For the compound `CCn1c(N2CCN(C(=S)NCCc3ccccc3)CC2)nc2ccccc21`, the outcome in test [1], in test [2], in test [3], in test [4], in [5] and in test [6] was inactive. Further, the outcome in test [7], in test [8], in test [9], in test [10], in [11] and in test [13] was inactive. Also, the outcome in [14], in [15] and in [16] was inactive. In addition, the activation in test [12] is 21% (active).
